Assay outcomes as filed in PubChem BioAssay.
Hits are enriched below; roughly 12% of the tested compounds scored in any of these assays.
SARS PLpro yeast: qHTS of Yeast-based Assay for SARS-CoV PLP; S. cerevisiae expressing SARS-CoV PLpro, growth rescue; Potency, µM (doses to about 32.9 µM), for inactives: at the top dose activity, positive = growth rescue, most hits filed as activators; 330,000 compounds, 0.19% hits; further: potency means the concentration at half of the fitted maximal effect; 0% is about no effect; nearly all actives have a fitted effect of over 55% in size
NS1 inh: qHTS Assay for Inhibitors of Influenza NS1 Protein Function; 270,000 compounds, 0.4% hits; Potency, µM (top dose mostly 46.1 µM), without a hit: at the top dose activity, positive = more growth; AID 2326, 2010; further: potency means the concentration at half of the fitted maximal effect; actives are rising curves; nearly all actives have a fitted effect of over 50% in size
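Recovery from NS1-induced slow growth read by OD600 in budding yeast switched to galactose assay medium (pH 6.0, -URA) at 1:100 dilution. Compound 23 nl per well; the matching strain lacking NS1 serves as control.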
CHX counter: Cycloheximide Counterscreen for Small Molecule Inhibitors of Shiga Toxin; cell reporter, cycloheximide protein synthesis inhibition counterscreen; max response, %; 300,000 compounds, 12% hits; in the data active means max response mostly above about 13%, no sharp cut-off; inactive means mostly below about 14%; further: read at 38.3 µM for the half of the compounds with a filed dose; 0% is about no effect
Shiga toxin inh: A qHTS for Small Molecule Inhibitors of Shiga Toxin | inhibition, % at 38.7 µM | Vero cells, Shiga toxin protein synthesis inhibition reporter | 290,000 compounds, 9.2% hits; in the data active means inhibition mostly above about 28%, no sharp cut-off; inactive means mostly below about 43%; further: 0% is about no effect
* marks the source's active call; other numbers are inactive results; ? = inconclusive; . = not tested or not shown; + = active, no number. Unless noted, the call rests on the fitted dose curve.

SMILES	SARS PLpro yeast	NS1 inh	CHX counter	Shiga toxin inh
Cc1cc(NC(=S)NC(=O)C2CC2)ccc1Br	-57.6%	6.3%	51.4*	127.8*
CCn1ncc(Br)c1C(=O)Nc1ccc2c(c1)OCCO2	-2.8%	.	69.9*	98.7*
COc1ccc(-c2nnc(SCC(=O)N3CCCC3=O)n2N)cc1OC	3.4%	.	.	.
C/C(=N/NC(=O)c1ccc2c(c1)OCO2)c1cccc([N+](=O)[O-])c1	-2.4%	-9.3%	30.9*	37.1*
N=c1c2c(ncn1Cc1ccco1)Oc1c(ccc3ccccc13)C2c1ccccc1 (configuration not stated)	-35.3%	?	23.3*	17.6*
Cc1ccc(C(=O)Nc2ccc3c(c2)CCC3)o1	-7.3%	-10.8%	63.1*	98.5*
CCCC(=O)N/N=C1\CS(=O)(=O)N(C)c2ccsc21	2.5%	.	4.2	26.9
O=C(COC(=O)CNC(=O)c1ccc(Br)o1)Nc1ccc2c(c1)OCCO2	0.8%	-3.7%	-1.9	-1.1
CCCNS(=O)(=O)c1ccc(NC(=O)Cc2cccs2)cc1	-15.7%	-4.2%	18.5*	20.6
Cc1ccsc1/C=C1\SC(N)=NC1=O	-2.7%	-31.8%	20.1*	25.3
Cc1cccc(/C(N)=N/OC(=O)c2ccc3c(c2)OCO3)c1	-114.9%	-18.0%	42.4*	43.1*
N#Cc1c(-c2ccco2)cc(-c2ccccn2)nc1N	-3.1%	1.1%	32.6*	49.0
CSc1ccccc1NC(=O)c1cccc(S(=O)(=O)N2CCN(C)CC2)c1	-1.7%	-18.3%	37.0*	32.5*
CCOc1ccc2cc(C#N)c(SCC(=O)N3CCOCC3)nc2c1	5.4%	1.7%	30.0*	101.0*
CCCC(=O)Nc1nc(-c2ccc(OC)cc2)cs1	-8.8%	0.3%	39.7*	138.4*
CN(/N=C/c1ccc2c(c1)OCO2)c1ccccc1	-55.9%	-12.3%	95.1*	127.1*
O=C(/C=C/Nc1cccc(C(F)(F)F)c1)c1ccco1	-1.7%	-6.0%	39.3*	80.5*
COc1ccc(Nc2cc(Nc3cc(OC)c(OC)c(OC)c3)ncn2)cc1	-1.0%	5.3%	-1.7	-3.9
CNC(=S)N(C)[C@H]1c2c(ccc3ccccc23)OC[C@H]1CO	0.3%	.	-4.2	-8.8
CN1C(=O)/C(=C/c2ccccc2Cl)Sc2ccc(C(=O)N3CCCC3)cc21	-4.0%	-22.9%	22.4*	3.3
Cc1cc(=O)[nH]c(SCC(=O)NCC2CCCO2)n1 (configuration not stated)	-0.2%	4.7%	-4.0	-5.3
O=C(COC(=O)C1CC1)Nc1ccc(Cl)cn1	2.6%	.	.	.
O=C(N/N=C/c1c(O)n(-c2ccccc2)c(=S)[nH]c1=O)c1ccccc1	0.2%	-0.1%	39.8*	59.5*
C=CCOc1ccc(/C(O)=C2/C(=O)C(=O)N(CCCn3ccnc3)C2c2ccco2)cc1 (configuration not stated)	0.8%	0.7%	31.7*	64.7*
CC1CCCN(S(=O)(=O)c2cc3c4c(c2)C(C)C(=O)N4CCC3)C1 (configuration not stated)	-1.8%	11.5%	-1.7	-3.7
SMILES	SARS PLpro yeast	NS1 inh	CHX counter	Shiga toxin inh
CCc1nc(SCC(=O)c2ccc3c(c2)OCCO3)c2ccccc2n1	-11.7%	-3.2%	0.7	13.7
Cn1cccc1C(=O)/C(C#N)=C/c1ccc(F)cc1	0.0%	5.8%	18.6*	32.6
Cc1ccc(Nc2nc(N/N=C/c3c[nH]c4ccccc34)nc(N3CCOCC3)n2)cc1	-71.7%	?	14.7*	47.4
Cc1ccc(C(=O)N2CCC(C(=O)Nc3cccc([N+](=O)[O-])c3)CC2)cc1	-6.3%	-11.4%	14.1	10.4
O=C(Nc1ccc(NC(=O)N2CCN(c3ccccc3O)CC2)cc1)N1CCN(c2ccccc2O)CC1	0.2%	-40.4%	-3.7	4.1
COC(=O)c1ccc(NC(=O)CSc2nnnn2C2CCCCC2)cc1	-6.5%	-2.2%	3.7	-1.6
CC(=O)c1ccc(NC(=O)c2cccc(S(=O)(=O)N3CCN(C)CC3)c2)cc1	4.4%	11.4%	40.7*	104.1*
COc1ccc(C2=NN(CCC(=O)NCC3CCCO3)C(=O)CC2)cc1 (configuration not stated)	1.7%	2.1%	-1.8	22.6
CN(CC(=O)Nc1ccccc1C(=O)NC1CC1)Cc1ccc(N(C)C)cc1	-6.0%	.	.	.
CC1C(=O)NN=C1C(=O)N/N=C\C(Br)=C\c1ccccc1 (configuration not stated)	-3.1%	.	17.5*	52.7*
COC(=O)Cn1c(=NC(=O)c2ccc(Cl)s2)sc2cc(C)ccc21	-10.7%	?	18.2*	39.5
CCN(CC(=O)Nc1ccc(N2CCOCC2)cc1)C(=O)Cc1ccccc1	-1.0%	.	.	.
O=C(CSc1ccccc1)Nc1nc2ccccc2[nH]1	-5.7%	8.2%	28.3*	83.9*
COc1ccc(CNc2ccc(C(=O)O)cc2)cc1	2.9%	-102.5%	25.9*	43.5*
CC(=O)c1sc(NC(=O)c2ccc(Cl)cc2)nc1C	-1.3%	-11.7%	29.9*	71.0*
COc1ccc(/C=C/C2=NN(C)C(=O)CC2)cc1	-8.1%	.	34.5*	54.2*
CCc1nn(C(C)C(=O)NCc2ccc(Cl)cc2)c(=O)c2cc3occc3n12 (configuration not stated)	-3.5%	-5.2%	12.3*	10.6
O=C(COc1ccc2cc(Br)ccc2c1)N1CCCC1	1.2%	7.0%	0.7	-15.9
CC[n+]1oc(-c2ccccc2)cc1C	0.6%	.	-6.3	1.6
O=C(Nc1nccs1)c1ccc(N2C(=O)[C@@H]3[C@H](C2=O)[C@H]2C=C[C@@H]3C2)cc1	0.5%	3.1%	26.1*	54.4*
CN1CCc2c(sc(NC(=O)c3ccco3)c2C(N)=O)C1	1.2%	10.3%	17.2*	-3.3
Cc1ccc(N2CC(C(=O)NNC(=O)c3ccc(F)cc3)CC2=O)cc1 (configuration not stated)	-11.0%	.	.	.
COc1ccc(NC(=O)c2ccccc2NC(=O)c2ccco2)c(OC)c1	9.3%	2.0%	6.4	20.8
C/C(=N\NC(=O)c1nn(C)c(C)c1Br)c1ccc(NC(=O)c2ccccc2F)cc1	5.2%	2.3%	18.0*	+
CC12CCC(=O)N1C(C(=O)Nc1nc3c(F)cc(F)cc3s1)CS2 (configuration not stated)	0.4%	20.6%	21.3*	21.6
SMILES	SARS PLpro yeast	NS1 inh	CHX counter	Shiga toxin inh
CCNCC(=O)N1c2ccccc2CCc2ccc(NC(=O)OCC)cc21	0.7%	-0.3%	-5.8	-10.3
Oc1ccc(Cl)cc1-c1cc(-c2cccc(Br)c2)n[nH]1	-22.1%	-10.4%	42.3*	79.1*
O=C(Nc1ccc(Oc2ccccc2)cc1)C1CC1	-4.5%	.	20.6	71.1*
COc1ccc(C(=O)Nn2c(SCC(=O)c3ccccc3)nc3ccccc3c2=O)cc1	4.2%	7.8%	38.4*	98.9
N#Cc1ccccc1NC(=O)CSc1nnc(-c2ccncc2)o1	0.0%	.	-1.2	13.9
CCn1ncc([N+](=O)[O-])c1C(=O)Nc1ccc(C(=O)N2CCCCC2)cc1	-3.7%	4.1%	-3.8	-5.9
O=C(O)C1CCCCC1C(=O)NCc1ccncc1 (configuration not stated)	11.1%	1.3%	4.7	-4.4
COP(=O)(OC)C(Nc1ccc(Cl)cc1)c1ccccc1 (configuration not stated)	4.2%	-0.4%	-2.4	.
CN(CCC1CCOCC1)C(=O)c1cc(COc2c(F)cccc2F)on1	-0.4%	-18.5%	26.7*	22.8
CC(C)[C@H](NC(=O)N1CC(=O)Nc2ccccc21)C(=O)N[C@H](Cc1ccccc1)C(=O)O	-1.4%	2.1%	-1.1	-3.0
N#Cc1cc2cc3c(cc2nc1N1CCCCC1)OCCO3	1.6%	4.0%	21.8*	46.1
Cc1cccc(N2CCN(C(=O)C3CCC(=O)N(Cc4ccccc4F)C3)CC2)c1C (configuration not stated)	-1.6%	-22.3%	15.0*	9.3
